Screens as filed in PubChem.
Sampled rows, rich in hits. Any-hit rate of the full collection: about 3%.
NALP3 yeast inh – inhibitors of NALP3 inflammasome in yeast; Yeast reconstituted NLRP3/ASC/caspase-1, beta-gal luminescence, 24 h; inhibition, % at 10 µM; hit rate 0.39% among 330,000; AID 2825;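 active means inhibition of 50% or more; inactive means inhibition below 50%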;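 further: plate controls were induced DMSO wells for no effect and uninduced yeast grown without galactose for full effect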
Bfl-1 A1 inh – inhibitors of the anti-apoptotic protein A1, read as caspase activation; MEF A1-2A-BIM cells, Caspase-Glo 3/7 luminescence, 3 h; percent of clofoctol response, vehicle zero; caspase activation, % (concentration not given with the values); hit rate 0.066% among 330,000;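 active means over half of replicate activation scores above 10%, or exactly half above 10 with the replicate mean above 10; inconclusive means replicate mean below 10 yet half the replicates above 10; inactive means over half of replicates below 10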
NALP1 inh – NALP1 inhibition | S. cerevisiae NALP1/ASC/caspase-1 growth, X-gal OD620, 72 h | inhibition, % at 10 µM | hit rate 0.61% among 280,000 | AID 2071; in the data active means inhibition mostly above about 24%, no sharp cut-off; inactive means mostly below about 32%
SUMO Mot1 rescue – SUMOylation pathway inhibition by Mot1-301 growth rescue | S. cerevisiae Mot1-301 growth rescue, ATP luminescence, 38.5C; percent above DMSO median, 100 means doubled | growth rescue, % at 18.8 µM | hit rate 1% among 320,000;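 active means every valid replicate shows activation above 250% relative to neutral control wells; inactive means the rest, any valid replicate at or below 250%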;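 further: OY570 slx delta 5 strain wells were the positive control but not used for scaling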
CHT inh – inhibits the human high affinity choline transporter; Q9GZV3; CHT-expressing cells, membrane potential dye, choline response; hits give low values; B-score at 10 µM; hit rate 0.86% among 310,000; AID 488975;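 active means B-score over 3 SD under the library average, and starting fluorescence ratio not unusually high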;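 further: choline stimulus applied at its EC90 after an EC20 pre-addition; B-score computed on integrated fluorescence ratio after choline addition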
Target sequence (Q9GZV3 whole entry, looked up): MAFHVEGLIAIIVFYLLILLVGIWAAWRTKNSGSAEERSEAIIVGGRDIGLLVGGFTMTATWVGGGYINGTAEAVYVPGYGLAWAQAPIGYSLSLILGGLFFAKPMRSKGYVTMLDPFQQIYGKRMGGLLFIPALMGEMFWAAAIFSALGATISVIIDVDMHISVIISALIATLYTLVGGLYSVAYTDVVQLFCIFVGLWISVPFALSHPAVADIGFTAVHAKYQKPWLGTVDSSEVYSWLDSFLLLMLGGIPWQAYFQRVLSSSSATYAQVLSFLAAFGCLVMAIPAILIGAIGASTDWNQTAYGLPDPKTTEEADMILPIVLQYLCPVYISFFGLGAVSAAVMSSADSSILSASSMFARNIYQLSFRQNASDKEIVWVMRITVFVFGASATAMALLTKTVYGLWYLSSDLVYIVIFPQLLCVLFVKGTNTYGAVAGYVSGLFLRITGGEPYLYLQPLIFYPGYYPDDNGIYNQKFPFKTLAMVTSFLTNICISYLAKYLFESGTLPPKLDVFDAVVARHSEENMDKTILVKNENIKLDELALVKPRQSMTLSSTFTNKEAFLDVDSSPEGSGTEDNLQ
CHT PAM – human CHT allosteric activation. Q9GZV3. CHT-expressing cells, membrane potential dye, choline EC20; hits give high values; LV-AA mutant CHT in HEK293 cells. B-score at 10 µM. hit rate 0.49% among 310,000;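 active means initial fluorescence not abnormally high and integrated response B-score, plate-corrected, over 3 SD above library mean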
CHT activ conf – human CHT activation, confirmatory screen. shares compounds with CHT PAM. CHT-expressing cells, membrane potential dye fluorescence (FDSS); % of choline EC20–EC90 response window; HEK293 expressing CHT LV-AA mutant; choline added at its EC20. activation, % at 10 µM. hit rate 91% among 2,500. AID 504833;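 active means primary screen active, with duplicate mean activation above negative control mean plus 3 SD, cut at about 11% in these data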
HEK293 MP dye – counter-screen for CHT activators: effect in parental HEK293 cells | shares compounds with CHT PAM | hit rate 62% among 2,500 | membrane potential dye fluorescence (FDSS); measured after EC20 choline addition | ratio readout change at 10 µM, hits read low | AID 623908;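 active means duplicate-averaged ratio beyond 3 SD from buffer wells, up or down, though filed actives are nearly all decreases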
* marks the source's active call; other numbers are inactive results.

How did Cc1cnc(C(=O)Nc2cccc3ncccc23)cn1 do in these assays?
NALP3 yeast inh: 8.9; Bfl-1 A1 inh: -0.1; NALP1 inh: 17.5; SUMO Mot1 rescue: -1.7; CHT inh: inactive; CHT PAM: 7.99*; CHT activ conf: 42.6*; HEK293 MP dye: -47.4*

What do the screens show for `Cc1cc(=S)n(-c2ccccc2)n1C`?
NALP3 yeast inh: 9.2; Bfl-1 A1 inh: 0.0; NALP1 inh: -1.9; SUMO Mot1 rescue: 4.9; CHT inh: inactive; CHT PAM: 6.97*; CHT activ conf: 7.5; HEK293 MP dye: inactive

Results for CCN(CC)CCNC(=S)Nc1ccc2nc(N3CCN(C)CC3)cc(C)c2c1 ?
NALP3 yeast inh: 13.1; Bfl-1 A1 inh: -0.5; NALP1 inh: -0.4; SUMO Mot1 rescue: 85.3; CHT inh: inactive; CHT PAM: inactive; CHT activ conf: 45.1*; HEK293 MP dye: -24.1*

How did O=C(NCCCN1CCN(c2ccccc2F)CC1)C1CCN(S(=O)(=O)c2cccs2)CC1 do in these assays?
NALP3 yeast inh: 13.5; Bfl-1 A1 inh: -0.3; NALP1 inh: 2.9; SUMO Mot1 rescue: -12.0; CHT inh: inactive; CHT PAM: inactive

How did CC(=O)c1c(C)[nH]c(C(=O)OCc2nnc(-c3ccc([N+](=O)[O-])cc3)o2)c1C do in these assays?
NALP3 yeast inh: 3.9; Bfl-1 A1 inh: -1.2; SUMO Mot1 rescue: -17.7

Results for CC1c2cc3c(cc2CCN1S(=O)(=O)c1ccccc1)OCCCO3 (configuration not stated) ?
NALP3 yeast inh: 4.0; Bfl-1 A1 inh: -0.7; NALP1 inh: 24.5; SUMO Mot1 rescue: 267.3; CHT inh: inactive; CHT PAM: inactive

How did C=CCOC(=O)C1=C[C@@H](c2csc3ccccc23)C[C@@H](OCCCCO)O1 do in these assays?
NALP3 yeast inh: 7.9; Bfl-1 A1 inh: -1.3; SUMO Mot1 rescue: -12.2; CHT inh: inactive; CHT PAM: inactive; CHT activ conf: 20.2*; HEK293 MP dye: inactive

What do the screens show for `O=C(Nc1ccc2nc(SCc3ccc(Cl)cc3)sc2c1)c1ccccc1C(=O)N1CCOCC1`?
NALP3 yeast inh: -1.7; Bfl-1 A1 inh: 0.2; NALP1 inh: 14.0; SUMO Mot1 rescue: 2.5; CHT inh: inactive; CHT PAM: inactive; CHT activ conf: 46.3*; HEK293 MP dye: inactive

How did COc1ccc(/C=N/NC(=O)c2cccc([N+](=O)[O-])c2)cc1O do in these assays?
NALP3 yeast inh: 5.7; Bfl-1 A1 inh: -2.5; NALP1 inh: 0.5; SUMO Mot1 rescue: -11.0; CHT inh: inactive; CHT PAM: inactive

Results for CC1CCCC(NC(=O)COC(=O)c2cccs2)C1C (configuration not stated) ?
NALP3 yeast inh: 12.0; Bfl-1 A1 inh: -0.3; SUMO Mot1 rescue: 5.2

How did O=[N+]([O-])c1ccc(-c2nc(-c3ccncc3)no2)cc1 do in these assays?
NALP3 yeast inh: 3.5; Bfl-1 A1 inh: -1.2; SUMO Mot1 rescue: -21.0; CHT inh: inactive; CHT PAM: inactive; CHT activ conf: 26.0*; HEK293 MP dye: -36.4*

How did Cn1c(N)c(C(=O)CSc2nnc(C3CC3)n2N)c(=O)n(C)c1=O do in these assays?
NALP3 yeast inh: 1.4; Bfl-1 A1 inh: 0.2; SUMO Mot1 rescue: -9.7

Results for CC(C)C[C@H]1CN=C(Nc2ccccc2)N1CCC1CCCCC1 ?
NALP3 yeast inh: -12.2; Bfl-1 A1 inh: 0.5; NALP1 inh: -5.4; SUMO Mot1 rescue: -9.3; CHT inh: inactive; CHT PAM: inactive
